# Source: PubChem BioAssay
# Most compounds without a hit are left out; they make up all but 12% or so of the library.
# JMJD2A Tudor: blocks the human JMJD2A Tudor domain; 390,000 tested, 4.4% active; AID 504339; Potency, µM (series often up to 114 µM), without a hit: at the highest dose activity change, negative = inhibition, usual class: inhibitors; O75164; AlphaScreen JMJD2A-Tudor / H3K4me3 peptide binding; note: % is set by controls: 0 for no effect and ±100 for the full control effect; nearly all actives have a fitted effect of over 50% in size
# TDP1 block: inhibitors of human tyrosyl-DNA phosphodiesterase TDP1; Q9NUW8; recombinant TDP1, AlphaScreen DNA substrate cleavage; Potency, µM (highest dose often 130 µM), for the others: at the highest dose activity change, negative = inhibition, hits mostly inhibitors; 350,000 tested, 0.28% active; AID 485290; note: % is set by controls: 0 for no effect and ±100 for the full control effect; nearly all actives have a fitted effect of over 40% in size
#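 Signal: AlphaScreen proximity between streptavidin donor and anti-FITC acceptor beads on intact substrate. Reaction: Tdp1 1 nM, substrate 15 nM final, 5 min RT after 15 min compound preincubation.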
# G9a block: inhibitors of human histone lysine methyltransferase G9a. 350,000 tested, 8.8% active. AID 504332. G9a H3K9 monomethylation, AlphaScreen, 2 h. Potency, µM (titrated, usually from 102 µM), inactives show at the top dose activity, negative = inhibition, most hits filed as inhibitors; note: % is set by controls: 0 for no effect and ±100 for the full control effect; nearly all actives have a fitted effect of over 75% in size
#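 Quantitative HTS format: methyltransferase activity on a biotin-tagged H3K9 peptide is measured by AlphaScreen, using a rabbit anti-monomethyl-H3K9 antibody with streptavidin donor and anti-IgG acceptor beads. Final levels are 20 nM enzyme, 500 nM peptide, 20 uM SAM; 2 h RT.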
# BAZ2B block: inhibitors of human BAZ2B bromodomain; Q9UIF8; AlphaScreen BAZ2B-H3K14Ac peptide displacement; Potency, µM (doses to about 114 µM), for inactives: at the highest dose activity change, negative = inhibition, usual class: inhibitors; 360,000 tested, 4.4% active; note: % is set by controls: 0 for no effect and ±100 for the full control effect; nearly all actives have a fitted effect of over 60% in size
#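 Protein-peptide AlphaScreen: BAZ2B 50 nM, b-H3K14Ac 50 nM, 1x PBS pH 7.4 + 0.01% Tween-20. Preincubation 30 min RT; cpd 30 min RT (top 110 uM); beads 20 min RT, light-protected.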
# HP1b binding inh: HP1-beta chromodomain-methylated histone interaction inhibition. P83916. AlphaScreen HP1-beta / biotin-H3K9me3 peptide binding. Potency, µM (doses to about 114 µM), for inactives: top-dose activity change, negative = inhibition, usual class: inhibitors. 390,000 tested, 0.56% active. AID 540317; note: nearly all actives have a fitted effect of over 70% in size
#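 HP1-beta protein (50 nM final) preincubated 30 min at room temperature with biotinylated H3(1-18)K9me3 peptide (50 nM) in PBS pH 7.4, 0.01% Tween-20, then compound added for 30 min. AlphaScreen streptavidin donor/nickel chelate acceptor beads (10 ug/mL final), 30 min dark, luminescence read.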
# Sfp inh: inhibitors of Bacillus subtilis Sfp phosphopantetheinyl transferase | Biochemical Sfp PPTase activity, qHTS | Q9F4F7 | 310,000 tested, 3.5% active | AID 1490 | Potency, µM, for the others: largest response in the series, negative = inhibition, hits mostly inhibitors;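 note: the enzyme is Sfp with the accession as filed and its product quenches rhodamine fluorescence; 0% = enzyme reaction without inhibitor and -100% = no enzyme wells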
#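 Step 1, compound plus 15 nM Sfp-PPTase, 15 min, room temperature. Step 2, add rhodamine-CoA (5 uM) and BHQ-2-YbbR (12.5 uM). Step 3, read 525/598 nm fluorescence at 0 and 30 min.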
# The depositor's hits bear a star; ? = inconclusive; nt = no result given; ! = a repeat was not active; [ ] = another dose, or the depositor's remark. Calls come from the whole dose curve; as a rule, active = well fitted curve in the direction sought with a large enough effect; inconclusive = small, poorly fitted or top-dose-only effect, or another doubt; inactive = no such curve, though single readings can be large; an effect the other way counts as inactive or inconclusive. Potency is the fitted concentration of half-maximal effect.
SMILES,JMJD2A Tudor,TDP1 block,G9a block,BAZ2B block,HP1b binding inh,Sfp inh
CCC1CN(C(=O)N2CCC(C(=O)NCc3cccc(F)c3)CC2)c2ccccc2O1 (stereo not drawn),-2%,2%,22%,-15%,13%,19%
O=C(CSCc1cccc(Br)c1)N=Nc1c(O)[nH]c2ccccc12,-18%[57.1 µM],10%,21%[0.0925 µM],50µM*,1%,-9%
CCOc1ncccc1C(=O)Nc1ccc(OC)c(S(=O)(=O)N2CCCCC2)c1,4%,1%,6%,0%,36%,8%
Cc1nc2cccnc2n1-c1cccc(C(=O)NCc2cccc(Cl)c2)c1,-8%,6%,-5%[59 µM],-11%,10%,nt
CCCCN(C(=O)c1ccc(Br)o1)C1CCS(=O)(=O)C1 (stereo not drawn),-4%,nt,50µM*,8%,38%,nt
O=C(COc1ccccc1Br)N1CCN(C(=O)c2ccco2)CC1,-5%,5%,20%,-19%,40%,11%
COc1ccccc1-n1c(Cc2cccs2)n[nH]c1=S,-10%,-3%,3.5µM*,-7%,33%,14%
CC1CCc2cc(F)cc3c(O)c(C(=O)NCCN(C)C)c(=O)n1c23 (stereo not drawn),-22%,nt,?,-23%,3%,0%
COc1ccccc1N1CCN(CCCCCCOc2ccc(F)cc2)CC1,-34%,0%,50µM*,-37%,1%,-4%
COc1ccc(NC(=O)COC(=O)CO/N=C(\C)c2ccc3c(c2)OCO3)cc1S(N)(=O)=O,-8%,1%,-15%[59 µM],4%,25%,nt
CCC(Sc1nc2ccc(N)cc2s1)C(=O)Nc1nccs1 (stereo not drawn),50µM*,4%,13µM*,-32%,26%,-5%
Cc1[nH]n(-c2ccc(Cl)cc2)c(=O)c1C(=O)c1ccccc1,-29%,6%,nt,-7%,28%,3%
COc1ccccc1N1C(=O)c2cccc3c(C(=O)O)ccc(c23)C1=O,79µM*,4%,-11%,-5%,-8%,-2%
Cc1oc2c(O)c(O)ccc2c(=O)c1-c1ccccc1,8.9µM*,5%,?,?,17%,50µM*
Cc1ccc(C)c(NC(=O)CSc2ccc(-c3ccco3)nn2)c1,-7%,-3%,-14%[59 µM],-25%,32%,14µM*
CC(C)CC(C(=O)OCC(=O)c1c(N)n(C)c(=O)n(C)c1=O)N1C(=O)c2ccccc2C1=O (stereo not drawn),-31%,3%,11µM*,-29%,18%,-17%
COc1ccccc1Nc1c2c(nc3ccc(NC(=O)c4ccc(OC)c(OC)c4)cc13)CCCC2,?,6%,14µM*,?,-17%,nt
CC(C)C(OC(=O)CNC(=O)c1ccccc1)C(=O)Nc1cc(C(F)(F)F)ccc1Cl (stereo not drawn),?,0%,nt,nt,nt,nt
CC(=O)Nc1ccc(NC(=O)CN2CCN(c3cccc(C(F)(F)F)c3)CC2)cc1,-23%,2%,36%[59 µM],-8%,11%,11%
Cc1cc(C)c2c(c1)c(C)cc1nnc(SCC(=O)c3cccs3)n12,?,4%,3.2µM*,1%,6%,16%
CC(C)[C@H](NC(=O)c1ccco1)C(=O)OCc1cc(=O)n2c(n1)sc1ccccc12,?,nt,45µM*,50µM*,-4%,-1%
CC1(OC(=O)c2ccc(Cl)nc2)C(=O)C=C2C=C3CCCN3C=C2C1=O (stereo not drawn),45µM*,8.9µM*,-32%[59 µM],?,?,?
CCCCN(CC(=O)NC1CCCC1)C(=O)C(=O)Nc1ccc2c(c1)OCCO2,79µM*,8%,7%,0%,5%,17%
c1ccc(Nc2ccccc2)cc1,-13%,-15%,?,-2%,28%,nt
COc1ncnc2c1sc1nc(-c3ccccc3)c3c(c12)CCCC3,21%,1%,28%[59 µM],14%,54%,?
SMILES,JMJD2A Tudor,TDP1 block,G9a block,BAZ2B block,HP1b binding inh,Sfp inh
Cc1ccc(C(=O)CC(=O)c2ccccc2C)c(O)c1,5%,nt,43%,7%,20%,4%
O=C(Nc1nc2n(n1)C(c1ccc(F)cc1)C=C(c1ccccc1)N2)c1ccco1 (stereo not drawn),-18%,11%,?,-17%,29%,nt
O=C(O)c1ccccc1C(=O)Nc1ccc(Oc2cccc3ccccc23)cc1,-35%,6%,40µM*,50µM*,18%,2%
Cc1cc(=O)cc(C)n1-c1ccc(F)cc1F,-8%,-4%,-6%,2%,38%,26%
COc1ccccc1N1CCN(S(=O)(=O)c2cc(C(=O)Nc3ccc(Oc4ccccc4)cc3)ccc2F)CC1,-22%,13%,-18%[59 µM],-2%,43%,nt
CCN1CCN(CCNC(=O)c2ccc(/C=C3\Sc4ccccc4N(Cc4ccccc4F)C3=O)cc2)CC1,56µM*,6%,50µM*,?,7%,79µM*
Cc1ccc(S(=O)(=O)N2CCN(C(=O)CSC(=S)N3CCCC3)CC2)c(C)c1,-8%,0%[56.1 µM],17%[2.33 µM],-2%,23%,nt
COc1ccc2[nH]c(C)c(CCNC(=S)Nc3cc(C)ccc3C)c2c1,-21%,7%,14%,2%,32%,16%
COc1ccccc1NC(=O)CSc1nnc(-c2ccc(NC(C)=O)cc2)n1C,5%,9%,?,?,40%,-20%
Cc1cccc(NC(=O)CSc2nc3[nH]c(=O)cc(O)c3s2)c1,-13%,2%,?,0%,13%,nt
S=C(NCC1CCCO1)N1CCN(Cc2ccccc2)CC1 (stereo not drawn),0.89µM*,nt,16µM*,20µM*,20µM*,?
Fc1ccc(/C=N/n2c(-c3cccs3)n[nH]c2=S)cc1,32µM*,-8%,1.1µM*,-35%,-25%,50µM*
Cc1csc(=O)n1CCC(=O)OCc1nnc(-c2ccc([N+](=O)[O-])cc2)o1,-18%,3%,17%[12.7 µM],-6%,8%,nt
CCCCNC(=O)c1c(N)n(/N=C/c2ccccn2)c2nc3ccccc3nc12,nt,-6%,-30%,-14%,nt,?
Cc1cc2ccccn2c1C(=O)Nc1ccc(Cl)cc1,10%,-2%,-22%,-29%,38%,8%
On1c(-c2ccccc2Cl)nc2ccccc21,6%,9%,-2%,-3%,21%,16%
Cc1ccc(S(=O)(=O)/N=C2\C=C(Nc3cccc(C(=O)O)c3)C(=O)c3ccccc32)c(C)c1,28µM*,9%,2.8µM*,8.9µM*,?,-19%
O=S(=O)(c1ccccc1)N1CCC2(CC1)OCCN2S(=O)(=O)c1cccs1,-13%,2%,?,6%,27%,nt
Nc1cc([N+](=O)[O-])cc2oc(-c3ccccc3)cc12,13µM*,nt,25%[0.501 µM],10µM*,?,1%
Cc1noc(C)c1-c1nc(Nc2ccncc2)c2ccccc2n1,nt,28µM*,nt,nt,nt,-20%
